From PubChem BioAssay come the findings set out here.

Structures are written as SMILES. Calls of active or inactive are those of the source. The rule behind the calls is not given here.

One may read the inhibition as how much of the control response was suppressed.

In the assay the target is Pantothenate synthetase (Mycobacterium tuberculosis (strain ATCC 25618 / H37Rv)) (UniProt P9WIL5). Put plainly: Recombinant Mtb pantothenate synthetase (PanC) inhibitors, coupled enzyme, confirmatory (AID 375).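 Note: 0% = full reaction with vehicle and 100% = no enzyme background.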 As to conditions: coupled enzyme assay; at 10 µM, active compounds read high.
Pantothenate synthetase (Mycobacterium tuberculosis (strain ATCC 25618 / H37Rv)), sequence (P9WIL5 whole entry, looked up): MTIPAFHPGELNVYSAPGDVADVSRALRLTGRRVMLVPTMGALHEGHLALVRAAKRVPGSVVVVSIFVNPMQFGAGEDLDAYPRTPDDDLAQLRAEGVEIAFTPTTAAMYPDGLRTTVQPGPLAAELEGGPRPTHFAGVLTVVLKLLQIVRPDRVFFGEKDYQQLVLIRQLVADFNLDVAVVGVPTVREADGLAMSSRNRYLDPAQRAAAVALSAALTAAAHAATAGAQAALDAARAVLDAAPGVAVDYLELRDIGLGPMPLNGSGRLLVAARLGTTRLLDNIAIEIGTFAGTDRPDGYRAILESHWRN
Regarding `Cn1c(SCC(=O)c2ccc(-c3ccccc3)cc2)nnc1-c1ccco1`, the inhibition is 2% (inactive).
The result for `CS(=O)(=O)N(CC(=O)O)c1cccc(Cl)c1` reads 3% (inactive).
For the compound `Fc1ccc(C(c2ccc(F)cc2)N2CCN(C/C=C/c3ccccc3)CC2)cc1`, the inhibition was 0% (inactive).
Next, `CCC1CCCCN1S(=O)(=O)c1ccc(C(=O)Nc2nnc(-c3cccs3)o2)cc1` (stereo unspecified): 2% (inactive).
Next, `CCOc1cc(NC(=O)c2ccco2)c(OCC)cc1NC(=O)Cc1cccc(OC)c1`: 8% (inactive).
Next, `CSCCC(NC(=O)c1ccco1)C(=O)OC(C)C(=O)NC(=O)NC1CCCCC1` (stereo unspecified): 0% (inactive).
Take `COc1cc(NC(=O)C2CC(c3cccc(OC)c3OC)=NO2)cc(OC)c1OC` (stereo unspecified): the inhibition was 0% (inactive).
The result for `CCCc1cc(=O)[nH]c(SCc2ccccc2)n1` reads 0% (inactive).
Next, `N#CC1=C(SCC(=O)NC23CC4CC(CC(C4)C2)C3)NC(=O)C(C#N)C12CCCCC2` (stereo unspecified): 0% (inactive); `CS(=O)(=O)N(CC(=O)Nc1cccc(F)c1)Cc1ccccc1`: 0% (inactive).
The result for `CC(C)c1ccc(C(O)c2cnc(C(C)C)n2C)cc1` (stereo unspecified) reads 1% (inactive); that for `Cc1ccc(S(=O)(=O)N(CC(=O)N2CCC(C(N)=O)CC2)c2cccc(C(F)(F)F)c2)cc1`, 0% (inactive); that for `O=P(O)(O)c1ccccc1OCCOCCOc1ccccc1P(=O)(O)O`, 4% (inactive).
On to `CCOC(=O)C1=C(N)c2ccccc2CC1C(C)C` (stereo unspecified), for which the inhibition was 0% (inactive).
`Cc1cc(NCCCn2ccnc2)n2c(nc3ccccc32)c1C#N`: the inhibition is 0% (inactive).
Next, `COc1ccc2c(c1)C(=NO)c1cc(OC)ccc1-2`: 0% (inactive).
